We go through three compounds from PubChem BioAssay AID651598 (Sanford-Burnham Center for Chemical Genomics, 2012).

Several values for one entry are separate records, joined by “and”; a condition that tells them apart may be missing. Identical values can stand only once.

The assay deals with Apelin receptor (Homo sapiens) (UniProt P35414). In words: apelin receptor (APJ) antagonists, SAR follow-up, counter-screen for CXCR6 antagonist project, cell-based, beta-arrestin, DiscoveRx, panel, CHO-K1 (AID 651598). The settings on record: CHO-K1 PathHunter beta-arrestin luminescence, antagonist mode; run 3, at 80 µM (top of the series). A general note: Counterscreens check selectivity or assay interference.
Sequence of Apelin receptor (Homo sapiens) (P35414 whole entry, looked up): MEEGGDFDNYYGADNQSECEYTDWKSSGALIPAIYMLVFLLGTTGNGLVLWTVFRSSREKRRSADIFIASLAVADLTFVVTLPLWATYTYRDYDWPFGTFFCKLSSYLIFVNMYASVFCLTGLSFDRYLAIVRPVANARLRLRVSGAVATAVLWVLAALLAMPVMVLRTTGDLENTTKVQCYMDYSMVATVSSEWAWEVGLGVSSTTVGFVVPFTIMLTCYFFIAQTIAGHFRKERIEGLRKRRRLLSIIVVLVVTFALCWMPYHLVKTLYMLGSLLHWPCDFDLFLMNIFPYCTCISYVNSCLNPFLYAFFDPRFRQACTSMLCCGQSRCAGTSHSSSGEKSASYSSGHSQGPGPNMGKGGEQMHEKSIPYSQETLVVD
For `COc1cc(C(=O)NC2CCN(CC(=O)Nc3ccccc3)CC2)cc(OC)c1OC`, the inhibition turned out to be 19.7%.
Then `COc1cc(C(=O)NC2CC3CCC(C2)N3CC(=O)Nc2ccccc2)cc(OC)c1OC` (stereo not drawn), with 2.29% and 12.1%; and `COc1cc(C(=O)NC2CC3CCCC(C2)N3CC(=O)Nc2ccccc2)cc(OC)c1OC` (stereo not drawn), with -24.7% and 10.7% and 13.8%.

For orientation: inhibition means the change of the read-out against control, counted positive when it falls.
